Screening data: PubChem BioAssay, Broad Institute
A selection follows.
aSyn UTR act – Activators via SNCA 5'UTR binding, MLPCN; alpha-synuclein 5'UTR reporter, activators screen; activity score, % (tested at 7.5 µM), hits read low; actives 7.1% (n = 300,000); in the data active means activity score below about -60%
Hits are given with their value; - = inactive.

SMILES	aSyn UTR act
Cn1c(NC(=O)/C=C/c2ccc(Cl)c(Cl)c2)cc(=O)n(C)c1=O	-181
Cc1cc(NC(=O)c2noc3c2CCCCC3)no1	-168
COc1ccc2nc(-n3c(O)c(C4=c5ccccc5=NC4=O)[nH]c3=S)sc2c1	-74.2
COc1cc(-c2noc(C)c2/C=C/c2ccc(N)cc2)cc(OC)c1OC	-
O=C(Nc1ccc2ccccc2c1)c1cccc(F)c1	-117.2
CCN1CCN(Cc2ccc(NC(=O)c3ccc(C)c(NC(=O)c4c[nH]c5cc(C(F)(F)F)ccc5c4=O)c3)cc2C(F)(F)F)CC1	-
NC(N)=NC(=S)Nc1ccc(Cl)cc1	-106
CCn1cnc2cc(NC(=O)c3cccs3)ccc21	-109.2
CCSc1ccc(NC(=O)c2cccnc2)cc1	-66
CC(C(=O)OCc1nnc(-c2ccccc2)o1)N1C(=O)C2CCCCC2C1=O (stereo not drawn)	-63
Cc1cc(C(=O)NNC(=O)c2ccc(Cl)cc2Cl)c(C)o1	-76.2
COc1ccccc1N1CCN(Cc2cc(Br)c(O)c3ncccc23)CC1	-
COc1cc2c(cc1NC(=O)CSc1nccn1C)oc1ccccc12	-229
CCOC(=O)c1ccc(NC(=O)Nc2ccc(F)cc2)cc1	-106
COc1ccc(-n2nc(N)c(C(N)=O)n2)cc1	-67.9
CNc1ccc(/C=C/C(=O)c2ccc3c(c2)OCCO3)cc1[N+](=O)[O-]	-64.3
COCCCNC(=O)c1ccc(Cn2c(=O)c3ccccc3n(Cc3ccccc3C#N)c2=O)cc1	-
Cc1ccc(/C=N/NC(=O)c2ccc3c(c2)OCCO3)s1	-118
N/C(=N\OC(=O)CC1CCCCC1)c1cccc(Br)c1	-84
O=S(=O)(c1ccccc1)N1CCN(c2nc3ccccc3s2)CC1	-82.5
CCOC(=O)c1c(C)nn(-c2ccc(NC(=O)/C=C/C(=O)O)cc2)c1C	-
C/C(=N/Nc1ccccc1C(=O)O)c1cccs1	-89
COc1ccc(NS(=O)(=O)c2ccc(SC)cc2)c(OC)c1	-66
Cc1nc(C)c(-c2csc(Nc3cccc(O)c3)n2)s1	-156
Cc1ccnc(N=Cc2nc(-c3ccccc3Br)oc2O)c1	-102
SMILES	aSyn UTR act
O=C(O)c1ccccc1-c1ncc(-c2ccccc2)o1	-136.6
Cc1nn(C)c(C)c1CNC(=O)Nc1cccc(Cl)c1	-105.5
O=C(Nc1ccccc1O)c1cc2cc(Br)ccc2oc1=O	-124
O=C(CSc1nc2cc(Cl)ccc2s1)c1ccco1	-210
O=S(=O)(NCc1cn2ccccc2n1)c1cccs1	-63.8
COc1ccc(NC(=O)COc2ccc(C)cc2)c([N+](=O)[O-])c1	-143
COC(=O)c1ccc(NC(=O)C(=O)N2CCCC2)cc1	-147.6
CC(C)c1ccc(N2C(=O)[C@@H]3Cc4ccccc4CN3C2=O)cc1	-118
CCOc1ccc(N(CC(=O)Nc2ccccc2OCC)S(=O)(=O)c2c(C)noc2C)cc1	-
CCOn1c(=O)c(-c2cc3ccccc3o2)[n+]([O-])c2ccccc21	-117
Cc1ccnc(N/N=C/c2ccccc2)n1	-89.6
O=C(Nc1ccc([N+](=O)[O-])cc1)c1cc(Cl)sc1Cl	-76
Cc1cc(NC(=O)Nc2ccccc2Cl)no1	-74
Cc1ccc(NC(=O)c2ccccc2)cc1OC(=O)c1ccccc1	-109
CCOC(=O)N1CC=C2C(C#N)=C(N)C(C#N)(C#N)[C@H](c3ccc(OCC)c(OCC)c3)[C@H]2C1	-78.1
CC1C(=O)NN=C1C(=O)N/N=C\C(Br)=C\c1ccccc1 (stereo not drawn)	-134
Cc1ccc(Nc2ccc([N+](=O)[O-])cn2)cc1Cl	-92.6
Cc1cc(C)cc(NC(=O)N2CCc3ccccc3C2)c1	-111
CCC(=O)NC(=S)Nc1ccc(NC(=S)NC(=O)c2ccccc2)cc1	-104
O=c1oc2cc(O)ccc2cc1-c1ccccc1	-147
O=C(CC1=NCCNC(c2ccccc2)C1)c1ccccc1O (stereo not drawn)	-145
O=C(Nc1ccccc1)C1=C[C@@H](c2ccc(Br)cc2)C[C@@H](OCCCCO)O1	-95
CC1=Nc2cc(C(=O)NCC3CCCO3)ccc2Sc2ccc(Br)cc21 (stereo not drawn)	-113
COc1ccc(C2CC(c3cccs3)=NN2S(C)(=O)=O)cc1 (stereo not drawn)	-85
COc1ccc(NC(=O)/C(Cl)=C(/Cl)S(=O)Cc2ccccc2)cn1 (stereo not drawn)	-
SMILES	aSyn UTR act
CCOc1ccccc1-n1c(CN2CCN(C(=O)c3ccco3)CC2)nc2ccccc2c1=O	-
COc1ccccc1C1CC(=O)Nc2cc(C)c(C)cc21 (stereo not drawn)	-
CCC(C)NC(=S)Nc1ccc2nc(N3CCN(CC)CC3)cc(C)c2c1 (stereo not drawn)	-95
Clc1ccc(-c2nc3ccccn3c2CN2CCCCC2)cc1	-101
COc1ccccc1OCC(=O)NC1CCCCCC1	-76.4
CCC(=O)NNc1nc2c(C)cc(C)cc2s1	-63
O=C(NC(=S)Nc1ccc(N2CCCCC2)cc1)c1cccs1	-104
O=C(CSc1nnc(-c2ccco2)n1Cc1ccccc1)c1ccccc1	-104.1
CCC(=O)Oc1ccc(C(=O)Nc2ccc([N+](=O)[O-])cc2)cc1	-170
O=C(Nc1nnc(C2CCCCC2)s1)c1ccco1	-177.9
